Rows were chosen to be rich in hits. Some 1.6% of all compounds tested hit in one or more screens of this group.
Efflux pump mplx: blocks antifungal efflux pumps in multiplex yeast assay. S. cerevisiae Candida pump triplex, Nile Red efflux. inhibition, % at 10 µM. 0.44% of 330,000 active. AID 485275;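 active means plate passing quality check with inhibition over a set limit, or well fluorescence over plate mean plus 4 SD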;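 further: Nile Red retained in pooled yeast measured as flow cytometry median fluorescence; 0% = buffer negative control and 100% = Enniatin B positive control; higher means more Nile Red kept so more efflux inhibition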
V-ATPase pHluor: yeast V-ATPase proton transport regulation by pHLuorin. 0.37% of 350,000 active. response, % at 10 µM. S. cerevisiae, pHLuorin cytosolic pH fluorescence; in the data active means response mostly above about 7.3%, no sharp cut-off; inactive means mostly below about 5.4%; further: actives read high
NSD2 inh: blocks human histone methyltransferase NSD2; O96028; NSD2 peptide methylation, AlphaScreen, 120 min; inhibition, % at 12.5 µM; 0.54% of 310,000 active; in the data active means inhibition above about 50%
NPR2 activator: GC-B (human) receptor activation. P20594. HEK293-GC-B cells, CNP EC30, cGMP TR-FRET; 0% at EC30 CNP, 100% saturating CNP. activation, % at 10 µM. 0.11% of 370,000 active;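 active means activation at 10 µM reaching about 35% in either raw or pattern-adjusted values, limit read from the data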
Target sequence (P20594 whole entry, looked up): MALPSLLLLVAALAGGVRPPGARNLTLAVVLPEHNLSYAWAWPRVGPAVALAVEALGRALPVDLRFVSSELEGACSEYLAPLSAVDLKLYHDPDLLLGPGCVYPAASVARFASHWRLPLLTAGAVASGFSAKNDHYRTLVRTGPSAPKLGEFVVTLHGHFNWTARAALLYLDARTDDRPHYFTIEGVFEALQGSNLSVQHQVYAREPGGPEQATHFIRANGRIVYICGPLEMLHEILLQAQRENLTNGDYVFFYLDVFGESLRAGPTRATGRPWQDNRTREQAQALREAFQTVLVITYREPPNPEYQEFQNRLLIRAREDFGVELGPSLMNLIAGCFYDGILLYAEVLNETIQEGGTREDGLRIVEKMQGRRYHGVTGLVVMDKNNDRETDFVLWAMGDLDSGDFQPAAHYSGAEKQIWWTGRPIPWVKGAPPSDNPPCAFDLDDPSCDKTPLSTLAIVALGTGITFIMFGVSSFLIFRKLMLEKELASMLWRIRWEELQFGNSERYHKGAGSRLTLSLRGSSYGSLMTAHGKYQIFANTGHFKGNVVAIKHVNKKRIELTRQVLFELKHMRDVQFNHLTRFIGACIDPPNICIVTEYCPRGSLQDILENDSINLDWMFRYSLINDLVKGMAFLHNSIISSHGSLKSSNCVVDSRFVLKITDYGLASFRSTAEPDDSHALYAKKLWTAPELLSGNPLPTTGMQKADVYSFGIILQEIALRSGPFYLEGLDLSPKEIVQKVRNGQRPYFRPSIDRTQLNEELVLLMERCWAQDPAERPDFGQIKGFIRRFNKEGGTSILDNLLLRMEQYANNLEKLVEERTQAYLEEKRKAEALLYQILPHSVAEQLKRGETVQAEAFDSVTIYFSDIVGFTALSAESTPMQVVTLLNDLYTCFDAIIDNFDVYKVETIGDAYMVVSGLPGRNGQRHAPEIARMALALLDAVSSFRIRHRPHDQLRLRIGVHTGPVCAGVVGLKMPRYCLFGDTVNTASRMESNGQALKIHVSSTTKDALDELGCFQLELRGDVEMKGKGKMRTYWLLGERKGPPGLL
NPR1 activator: GC-A (human) enzyme activation; 0.14% of 370,000 active; HEK293 GC-A cells, cGMP TR-FRET, EC30 ANP; 0% at EC30 ANP, 100% saturating ANP; activation, % at 10 µM; in the data active means activation above about 40%
Rce1 inh: yeast Ras-converting enzyme inhibition | calls only | yeast membranes, quenched prenylated peptide cleavage fluorescence | Q03530 | 0.27% of 290,000 active | AID 2563;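 active means fall in fluorescence gain of 50% or more versus controls, with final raw signal at or below 3038400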;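 further: plate controls were neutral control wells for no effect and wells lacking membranes for full effect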
Cmpd fluor yeast: counter-screen for efflux pump inhibitors: compound fluorescence; shares compounds with Efflux pump mplx; S. cerevisiae AD/pABC3, flow cytometry; fluorescence ratio to DMSO, % at 10 µM; 4% of 1,700 active;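 active means fluorescence ratio to DMSO above its plate's cutoff, the plate mean ratio plus 5 SD, cut at about 210% in these data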;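 further: unstained yeast with no Nile Red so the signal is compound autofluorescence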
Mdr1 pump inh: Candida Mdr1 efflux pump inhibition. AID 588518. shares compounds with Efflux pump mplx. inhibition, % at 10 µM. S. cerevisiae AD/CaMDR1, Nile Red efflux, flow cytometry. 1% of 1,700 active; in the data active means inhibition above about 26%;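 further: 0% = DMSO vehicle and 100% = reference inhibitor; higher means more Nile Red retained so more efflux inhibition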
CaCdr2 efflux inh: blocks the Candida albicans Cdr2 efflux pump in yeast; shares compounds with Efflux pump mplx; S. cerevisiae AD/CaCDR2, Nile Red retention, flow cytometry; Nile Red retention ratio vs DMSO, % at 10 µM; 4% of 1,700 active; AID 588520; in the data active means Nile Red retention ratio vs DMSO above about 190%;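 further: higher ratio means more blocking of Cdr2 efflux of the dye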
CaCdr1 efflux inh: inhibitors of Candida albicans Cdr1 efflux pump. 1% of 1,700 active. S. cerevisiae AD/CaCDR1, Nile Red efflux, flow cytometry. shares compounds with Efflux pump mplx. inhibition, % at 10 µM;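 active means inhibition above the screen-wide mean plus twice its standard deviation, cut at about 32% in these data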
VATPase regulator: modulates yeast V-ATPase proton transport; shares compounds with V-ATPase pHluor; 2% of 980 active; S. cerevisiae pHLuorin cytosolic pH; response, % at 10 µM; in the data active means response above about 24%;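 further: plate controls were vehicle wells for no effect and positive control wells for full effect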
Alpha artifact: AlphaScreen assay artifact in NSD2 counter-screen. AC35, µM (series often up to 10 µM), inactives show at the top dose activity change, negative = signal loss. 9.4% of 1,500 active. AID 1053174. shares compounds with NSD2 inh. AlphaScreen artifact counterscreen, preloaded methylated H4 peptide; call rule not given here
* hit, by the source's call; i = inactive; . = no result shown.

SMILES	Efflux pump mplx	V-ATPase pHluor	NSD2 inh	NPR2 activator	NPR1 activator	Rce1 inh	Cmpd fluor yeast	Mdr1 pump inh	CaCdr2 efflux inh	CaCdr1 efflux inh	others
O=C(CN1C(=O)CCSc2ccccc21)Nc1ccccc1	0	-2	-1	-6	-5	i	.	.	.	.
O=c1c2ccccc2nc2n1CCc1c-2[nH]c2ccccc12	0	-6	.	16	17	.	.	.	.	.
COC(=O)[C@]12C[C@H](CC(=O)NCc3cccc(C(F)(F)F)c3)C(=O)N(Cc3cccc4ccccc34)C1=C[C@H](COCc1ccccc1)O[C@@H]2C	.	.	.	-6	0	.	.	.	.	.
OC(CNCC1CCCO1)Cn1c2ccc(Cl)cc2c2cc(Cl)ccc21 (stereo not given)	0	2	0	-16	-25	i	.	.	.	.
Cc1ccc(C)c(NC(=S)NCc2ccccc2)c1	0	0	-1	-2	4	i	.	.	.	.
Cc1ccnc(SCc2cn3c(C)cccc3n2)n1	1.1*	-1	1	2	1	i	100	0	96	0
CC(C)n1nnnc1C1(C)CCCCC(=O)N1Cc1cccc(C(F)(F)F)c1 (stereo not given)	.	.	.	1	-2	.	.	.	.	.
Cc1ccc(CSCC(=O)N2CCN(c3ccc(F)cc3)CC2)cc1	0	12*	-1	-1	3	i	.	.	.	.	VATPase regulator=0
C[C@H](CO)N1C[C@H](C)[C@@H](CN(C)S(=O)(=O)c2cccs2)Oc2ccc(NC(=O)Nc3ccc4c(c3)OCO4)cc2C1=O	0	0	.	-4	4	.	.	.	.	.
CN(C)S(=O)(=O)n1cc(/C=C(\NC(=O)c2ccccc2F)C(=O)N2CCOCC2)c2ccccc21	0	-1	-1	2	2	i	.	.	.	.
COc1ccc(NC(=O)CSc2nnc(Cc3cccn3C)n2CCc2ccccc2)c(OC)c1	6.7*	-3	0	-14	-26	i	79	0	91	0
CCOC(=O)C(C(=O)OCC)c1cc(Br)c2noc3c2c1C(=O)c1ccccc1-3	0.8*	3	97*	-35	-47	i	826*	1	193*	0	Alpha artifact=-14%
CC(C)CNC(=O)COC(=O)CCC(=O)c1ccc(F)cc1	0	0	0	-2	1	i	.	.	.	.
CCC(Sc1nncn1C)C(=O)Nc1ccccc1OC (stereo not given)	0.5*	-2	-4	4	-2	i	106	0	96	0
Cc1ccnc(SCc2cc(=O)c(OC(=O)c3ccc(C#N)cc3)co2)n1	.	.	.	-8	-2	.	.	.	.	.
S=c1[nH]nc(-c2cc(-c3ccccc3)n[nH]2)n1/N=C/c1cccc2ccccc12	.	.	7	-18	3	.	.	.	.	.
COc1ccccc1/C=c1\sc2nc(-c3ccccc3OC)nn2c1=O	0	2	10	-11	11	.	100	0	106	0
N#Cc1ccc(NC(=O)CCc2nc3ccccc3s2)cc1	-1	-2	-2	0	-5	i	.	.	.	.
CCC(=O)N(C)CCc1cc2c(c(OC)c1/C=N/NC(=O)[C@H]1C[C@@H]1c1ccccc1)OCO2	3.5*	3	7	-1	-2	i	87	0	102	0
CSc1nc(N(C)C)nc(N(C)C#N)n1	0	-2	5	2	0	i	.	.	.	.
Cc1ccc(/C(C#N)=C\c2ccc(N3CCOCC3)o2)cc1	0	-2	2	1	3	i	.	.	.	.
CN(C)c1ccc(/C=C2/C=C(c3ccc4c(c3)CCCC4)OC2=O)cc1	0.8*	-4	-12	5	2	i	132	0	148	0
O=C(Cc1n[nH]c(=O)c2ccccc12)OCC(=O)c1ccc(F)cc1	0	-1	-1	3	2	i	.	.	.	.
O=C(Cc1cccc(C(F)(F)F)c1)OCC(=O)N1CCN(S(=O)(=O)c2ccc(Cl)cc2)CC1	0	0	0	-5	-4	i	.	.	.	.
Cc1cc(C)c(OCC(=O)Nc2nc(-c3ccccn3)cs2)c(C)c1	0.6*	-2	-24	10	13	i	100	0	100	0
SMILES	Efflux pump mplx	V-ATPase pHluor	NSD2 inh	NPR2 activator	NPR1 activator	Rce1 inh	Cmpd fluor yeast	Mdr1 pump inh	CaCdr2 efflux inh	CaCdr1 efflux inh	others
COc1ccc(C(=O)CC(=O)C(=O)Nc2ccc(OC)c(Cl)c2)cc1	0	-100	2	-1	-5	i	.	.	.	.
O=C(Cn1cncn1)N/N=C/c1ccc(Cl)cc1	9.7*	-1	-1	2	-1	i	95	0	91	0
CCN(CC)c1ccc(C=Nn2c(C)nnc2C)cc1	.	.	0	4	-1	.	.	.	.	.
O=C(NOCc1ccccc1)c1coc(-c2ccccc2)n1	1.4*	-6	.	-2	2	.	92	0	96	0
COc1ccc(Br)cc1/C=c1\sc2nc(-c3ccco3)nn2c1=O	1.1*	-6	7	0	-6	i	107	0	109	0
CC12CCC(=O)N1C(C(=O)Nc1nc(-c3ccc(F)cc3)cs1)CS2 (stereo not given)	0	-2	-7	4	46*	i	.	.	.	.
Cc1cc(C)c(NC(=O)CSc2nnc(-c3ccncc3)n2Cc2ccco2)c(Cl)c1	1.3*	4	5	4	1	i	92	0	100	0
CCc1ccccc1N(C)S(=O)(=O)c1ccc2[nH]cc(C(=O)N3CCc4ccccc43)c(=O)c2c1	0	22*	0	8	-4	i	.	.	.	.	VATPase regulator=8
CCOC(=O)[C@]12CCCCC/C=C\1N(CCc1ccc(Cl)cc1)C(=O)[C@H]2CC(=O)NCCCOC	.	.	.	-8	0	.	.	.	.	.

Assay outcomes from PubChem.
